This is a sample that favours compounds with a hit; in the whole collection about 2.7% have one here.
ATXN viability: reduces viability in counter-screen for ATXN expression inhibitors; AID 651635; S2 cells (HEK-293 line with an ATXN2-luciferase reporter) viability, CellTiter-Fluor protease fluorescence, 24 h; Potency, µM (highest dose often 56.7 µM), actives largely listed as cytotoxic; 400,000 compounds, 0.49% hits; note: nearly all actives have a fitted effect of over 40% in size
HepG2 viability: counter-screen for TGF-b inhibitors: cytotoxicity in HepG2 cells; HepG2 CAGA-GFP viability, ATP luminescence, 18 h; Potency, µM (top dose mostly 46.1 µM), for the others: at the highest dose activity change, negative = cytotoxicity, usual class: cytotoxic; 410,000 compounds, 0.76% hits
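CellTiter-Glo luminescence gave cytotoxicity after 18 hours at 37 degrees C. The cells were HepG2 CAGA-GFP in 1% FBS DMEM, stimulated with 500 pg/mL TGF-beta after compound addition. %Activity was normalised to no-cell wells (complete cell-killing) and DMSO (no toxicity), and curves were fitted and classified.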
ALOX12 inh: ALOX12 (human) lipoxygenase inhibition; Potency, µM (series often up to 108 µM), without a hit: at the top dose activity change, negative = inhibition, actives largely listed as inhibitors; P18054; 580,000 compounds, 1.1% hits; purified 12hLO, xylenol orange hydroperoxide absorbance; note: % is set by controls: 0 for no effect and ±100 for the full control effect
Target sequence (P18054 whole entry, looked up): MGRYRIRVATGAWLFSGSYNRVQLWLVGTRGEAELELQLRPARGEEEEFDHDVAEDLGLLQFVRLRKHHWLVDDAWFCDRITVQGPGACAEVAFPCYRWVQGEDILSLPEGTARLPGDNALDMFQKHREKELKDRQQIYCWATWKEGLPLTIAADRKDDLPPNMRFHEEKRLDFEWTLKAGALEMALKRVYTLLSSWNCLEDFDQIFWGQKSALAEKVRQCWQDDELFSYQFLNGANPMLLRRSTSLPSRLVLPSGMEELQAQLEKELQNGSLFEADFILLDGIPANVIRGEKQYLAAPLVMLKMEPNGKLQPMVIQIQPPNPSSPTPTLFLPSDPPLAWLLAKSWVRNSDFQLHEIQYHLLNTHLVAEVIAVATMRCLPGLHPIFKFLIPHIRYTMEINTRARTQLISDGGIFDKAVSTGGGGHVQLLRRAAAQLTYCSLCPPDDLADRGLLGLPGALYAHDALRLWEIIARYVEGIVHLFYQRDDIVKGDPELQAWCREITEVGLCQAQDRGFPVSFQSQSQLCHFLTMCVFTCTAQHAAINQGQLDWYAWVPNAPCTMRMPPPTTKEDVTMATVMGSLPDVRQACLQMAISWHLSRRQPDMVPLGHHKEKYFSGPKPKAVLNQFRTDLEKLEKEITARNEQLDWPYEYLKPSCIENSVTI
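Purified human 12hLO at 150 nM in 25 mM Hepes, 0.01% Triton X-100, pH 7.0, preincubated 15 min at room temperature with compound. Reaction started with 40 uM arachidonic acid, 30 min at room temperature. Hydroperoxide measured by Fe-xylenol orange, 573/405 nm absorbance ratio.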
ATXN2 expr inh: ATXN2 expression inhibition. 360,000 compounds, 0.72% hits. AID 1745845. HEK-293 ATXN2-luciferase reporter, luminescence, 24 h. Potency, µM (doses to about 57 µM), without a hit: at the top dose activity change, negative = inhibition, hits mostly inhibitors; note: % is set by controls: 0 for no effect and ±100 for the full control effect; nearly all actives have a fitted effect of over 55% in size
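qHTS (up to 57 uM final) was run with 24 h compound exposure of reporter cells at 37 °C. Each well was multiplexed: SteadyGlo luminescence measured ATXN2-luciferase expression after a fluorogenic Gly-Phe-AFC viability readout (25 uM final).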
TGFb SMAD3 inh: blocks TGF-b signaling; Potency, µM (titrated, usually from 46.1 µM), inactives show top-dose activity, negative = inhibition, most hits filed as inhibitors; 410,000 compounds, 1.2% hits; HepG2 CAGA-GFP TGF-b/SMAD3 reporter, GFP fluorescence, 18 h; TGF-beta stimulated, 500 pg/mL final; AID 588855; note: % is set by controls: 0 for no effect and ±100 for the full control effect; nearly all actives have a fitted effect of over 65% in size
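TGF-beta reporter screen: HEPG2 CAGA-GFP, 1% FBS, 500 pg/mL TGF-beta final, 18 h; per-cell GFP summed per well; curves fitted and categorized by class.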
* hit, by the source's call; i = inactive; ? = inconclusive; · = not tested or not shown; ! = not confirmed by another sample; [ ] = remark or other dose. Calls come from the whole dose curve; as a rule, active = well fitted curve in the direction sought with a large enough effect; inconclusive = small, poorly fitted or top-dose-only effect, or another doubt; inactive = no such curve, though single readings can be large; an effect the other way counts as inactive or inconclusive. Potency is the fitted concentration of half-maximal effect.

SMILES | ATXN viability | HepG2 viability | ALOX12 inh | ATXN2 expr inh | TGFb SMAD3 inh
COc1ccc(Cl)cc1NC(=S)NCCO | i | 2% | -21% | 10% | -1%
Oc1cc(NCCN2CCOCC2)cc2cccnc12 | ? | -94% | -11% | 32µM* | ?
C[C@H](NC(=O)c1nc[nH]c1C(=O)N1CCN(C(=O)OC(C)(C)C)CC1)C(=O)OCc1ccccc1 | i | 0% | 5% | 11% | ?
CCOc1cc(C(=O)N2N=C(C)CC2(O)C(F)(F)F)ccc1OC(F)F (configuration not stated) | · | · | 25% | · | ·
CCOc1cc(C2C(C#N)=C(N)OC(C)=C2C(C)=O)c(Br)c(Br)c1OC(C)C (configuration not stated) | i | -58% | · | 1% | 16µM*
Fc1ccc(Nc2cncc(-c3ccsc3)c2)cc1Cl | ? | -66% | 40µM* | -13% | ?
CC(NC(=O)C1CC=CCC1)c1ccc(C(F)(F)F)cc1 (configuration not stated) | · | · | -10% | · | ·
Cc1cncc2cccc(S(=O)(=O)N3CCCN(C(=O)CN)C[C@@H]3C)c12 | · | · | 4.3µM* | 10% | ·
CCC(CNc1cc(OC)cc2cccnc12)NC1CCCCC1 (configuration not stated) | 18µM* | -109% | 7% | · | ?
Nc1nc2c(s1)C(c1cccc(F)c1F)CC(=O)N2 (configuration not stated) | · | · | 16µM* | · | ·
O=C(N/N=C\c1c(O)ccc2ccccc12)c1ccc(Cn2cccn2)o1 | i | -26% | -28% | 3.5µM* | 49%
O=C(COC(=O)c1cc(=O)c2ccccc2o1)Nc1cccc(Br)c1 | · | · | -24% | · | ·
COc1ccc(S(=O)(=O)N2CCN(Cc3ccco3)CC2)cc1 | ? | -10% | 2.5µM* | -8% | 8%
Cc1ccccc1C(C)NC(=O)CCC(=O)c1ccc2c(c1)CCC2 (configuration not stated) | · | · | 3% | · | ·
O=C(C[C@@H]1C/C=C/CC[C@H](Cc2ccc(F)cc2)C(=O)O[C@H](c2ccccc2)CNC1=O)NCCO | i | -8% | 36% | -1% | -4%
CCc1nnc(NC(=O)c2nc(S(=O)(=O)Cc3ccccc3)ncc2Cl)s1 | ? | -95% | -6% | ? | ?
CCCCCCCC(=O)N/N=C/C(C)=N/NC(=O)CCCCCCC | · | · | -41% | · | ·
COc1ccc(Nc2nc(N)c(C(=O)c3ccc(OC)cc3)s2)cc1 | ? | -153% | 109% | ? | 13µM*
O=S(=O)(/C(=C/c1ccc2ccccc2c1)c1nc2ccccc2[nH]1)c1ccccc1 | · | · | 2% | · | ·
Cc1ccc(S(=O)(=O)NN=CC=CC=NNS(=O)(=O)c2ccc(C)cc2)cc1 | i | 2% | 4µM* | · | -11%
CCNC(=O)NC(=O)C(C)NC(C)c1cccc(C(F)(F)F)c1 (configuration not stated) | · | · | 26% | · | ·
CC(=O)c1ccc(NC(=O)c2noc3c2CCC3)cc1 | i | -8% | -30% | 4µM* | 0%
COc1ccc(-c2nc(CCNC(=O)Cc3ccc(F)cc3)cs2)cc1 | · | -12% | -1% | · | -25%
COc1ccc(C(=O)NC(C)c2nnc(SCc3ccc(Cl)c(Cl)c3)n2C)cc1 (configuration not stated) | ? | -8% | 4µM* | -3% | -16%
CN(C)CCCN(C(=O)c1cc(-c2cccs2)nc2ccccc12)c1nc2c(F)cccc2s1 | i | -85% | -19% | -25% | ?
SMILES | ATXN viability | HepG2 viability | ALOX12 inh | ATXN2 expr inh | TGFb SMAD3 inh
Cc1ccn2c(CC(C)(C)C)c(-c3ccc(F)cc3)nc2c1 | 25µM* | -69% | ? | ? | ?
CSCC[C@@H]1NC(=O)c2cc(NC(=O)c3cccc4c3ccn4C)ccc2NC1=O | · | · | -1% | · | ·
NC(c1ccccc1)c1nnc2n1CCN(C(=O)N1CCCC1)C2 (configuration not stated) | · | · | 7.9µM* | · | ·
CC(C)c1ccc(NC(=O)c2cc(S(=O)(=O)NC3CCCCC3)ccc2F)cc1 | ? | 13µM* | 2% | ? | ?
OC(CNCc1ccco1)COc1ccccc1 (configuration not stated) | i | -56% | 441% | 3% | 10%
CN(C)c1cc[n+](CC(=O)c2ccc(-c3ccccc3)cc2)cc1 | i | -28% | -4% | 2.8µM* | ?
CCOC(=O)c1ccc(N2C(=O)c3[nH]nc(-c4ccc(OCC)cc4)c3C2c2cccs2)cc1 (configuration not stated) | ? | -20% | -9% | ? | ?
Cc1cccc(COC[C@H](CC(C)C)N2CCN(C(=O)c3ccc(C(F)(F)F)cc3)CCC2=O)c1 | · | · | -5% | ? | ·
CC(=O)Nc1ccc(S(=O)(=O)[C@H]2CS(=O)(=O)C[C@@H]2N2CCCC2)cc1 | · | · | -2% | · | ·
O=C(C[n+]1ccccc1)N/N=C/c1cc(Br)cc(Br)c1O | · | 3% | · | -31% | -26%
COc1ccc(-c2cc(C(F)(F)F)nc(SCCC(=O)Nc3cc(C)ccc3O)n2)cc1 | i | 2% | -17% | 6% | 4%
CCOC(=O)c1ccc(N2C(=O)c3n[nH]c(-c4ccco4)c3C2c2ccc(C)cc2)cc1 (configuration not stated) | 28µM* | 16µM* | ? | ? | ?
CCOc1cc(CN2CCCC2c2ccc(F)cc2)ccc1OCC(N)=O (configuration not stated) | · | · | 1% | · | ·
Cc1c(Cc2ccccc2)c(=O)oc2c(O)c(O)ccc12 | i | -3% | 4µM* | ? | -11%
COc1ccccc1-c1nc(C(=O)NCc2cccnc2)n2ccncc12 | · | · | 30% | · | ·
CCOc1cc(/C=C/C(=O)c2ccc(C)cc2)cc(Br)c1O | · | · | 40µM* | · | ·
Cn1sc(NC(=O)c2ccccc2Cl)nc1=O | i | -11% | 45µM* | 2% | 0%
COc1cccc(CC2(CO)CCCN(Cc3ccc(C)s3)C2)c1 (configuration not stated) | i | -16% | -25% | -43% | -13%
CC(=O)OCC1=C(C(=O)O)N2C(=O)C(NC(=O)CCn3nc(C(F)(F)F)c(Br)c3C3CC3)C2SC1 (configuration not stated) | i | 10% | 35µM* | -21% | -2%
CC(=O)Nc1ccc2c(=O)n(-c3ccccc3)sc2c1 | · | -78% | 1µM* | ? | ?
CCCCCCOC(=O)c1ccccc1 | · | · | 3%[176 µM] | · | ·
N#Cc1c(NC(=O)c2ccccc2)sc2c1CCCCC2 | i | -11% | -24% | 59% | 1%
COC(=O)CCn1nnc(-c2ccc(C(C)C)cc2)n1 | i | 2% | -4% | 0.5µM* | -3%
COc1ccc(-c2noc(Cn3cnc4c(nnn4-c4ccc(F)cc4)c3=O)n2)c(OC)c1 | · | · | -32% | · | ·
O=C(CSc1nccc(-c2ccc(F)cc2)n1)Nc1ccc(OC(F)F)cc1 | · | · | 33% | · | ·
COC(=O)C1=CN(c2ccc(F)cc2)C(N)=C(C#N)C1c1ccccc1 (configuration not stated) | · | · | 45µM* | · | ·
O=C1OCCC1Sc1nnc(-c2ccccc2)o1 (configuration not stated) | i | -17% | 0% | -20% | 2%

Screening data deposited in PubChem BioAssay by National Center for Advancing Translational Sciences (NCATS).
